An excerpt weighted towards active compounds, which were near 1.6% of everything screened.
ATG4B inhibitor: ATG4B (human) cysteine protease inhibition | inhibition, % at 8.33 µM | 0.51% of 340,000 active | ATG4B cleavage of LC3-PLA2, NBD-HPC fluorescence, 1 h | Q9Y4P1; in the data active means inhibition above about 40%
Target sequence (Q9Y4P1 whole entry, looked up): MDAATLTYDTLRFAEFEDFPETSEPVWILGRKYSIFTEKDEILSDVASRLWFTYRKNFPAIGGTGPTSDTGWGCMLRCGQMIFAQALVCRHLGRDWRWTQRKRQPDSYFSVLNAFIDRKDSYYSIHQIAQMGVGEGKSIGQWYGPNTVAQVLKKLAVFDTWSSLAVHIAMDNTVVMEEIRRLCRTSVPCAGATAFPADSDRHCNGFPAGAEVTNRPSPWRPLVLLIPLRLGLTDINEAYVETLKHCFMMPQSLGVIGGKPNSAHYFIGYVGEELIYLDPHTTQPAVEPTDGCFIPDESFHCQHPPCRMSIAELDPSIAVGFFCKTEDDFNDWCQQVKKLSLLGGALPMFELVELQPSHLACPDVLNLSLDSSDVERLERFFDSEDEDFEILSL
NRP1-CendR mod: alters CendR peptide binding to human NRP-1 | O14786 | FAM-RPARPAR peptide binding to NRP-1, fluorescence polarization | inhibition, % at 25 µM | 0.85% of 360,000 active;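 active means inhibition or corrected inhibition above about 18%, plus a signal ratio from 0.5 to 1.5, limit read from the data, passing the limit was not always enough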
PKA-R2B act: activates the human PKA-R2B holoenzyme complex; PKA-R2B holoenzyme dissociation, Cy5-IP20 fluorescence polarization; R2B truncated from residue 108, S112A mutant; 0% DMSO only, 100% 113 µM cGMP; activation, % at 11.4 µM; 0.079% of 340,000 active; AID 504700;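 active means activation above a cutoff set at the mean over all compounds plus 3 SD, cut at about 18% in these data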;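 further: higher means more holoenzyme dissociation and a rise in polarization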
VLA-4 inh: inhibition in a human VLA-4 binding assay. VLA-4 expressing cells, ligand binding flow cytometry. inhibition, % (about 7 µM as worked out from the volumes in the protocol). 0.2% of 330,000 active. AID 2557; in the data active means inhibition above about 50%
PKA-R1A activ: activators of PKA-R1A complex; 0.083% of 340,000 active; PKA-R1A dissociation, Cy5-IP20 fluorescence polarization; scaled: DMSO 0%, 113 µM cGMP 100%; activation, % at 11.4 µM;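 active means percent activation above the mean of all tested compounds plus 3 SD, cut at about 19% in these data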;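 further: higher means more PKAc released from R1A so a rise in polarization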
Large screens that a line does not name were inactive.

COc1cccc(NC(=O)CN(C)C(=O)c2cc(-c3ccccc3)nn2-c2ccccc2)c1	none
C=CCN(CC=C)C(=S)Nc1ccc2nsnc2c1	NRP1-CendR mod 30
CN(C)/N=C/c1ccc(Sc2ccc([N+](=O)[O-])cc2[N+](=O)[O-])o1	NRP1-CendR mod 33
COC(=O)COc1ccc2cc(-c3ccc(OC)cc3)c(=O)oc2c1	NRP1-CendR mod 20
CNC(=O)c1ccsc1NC(=O)C1CCCN1S(=O)(=O)c1cccs1 (stereo not drawn)	none
Cc1ccc(C)n1/N=C1/NC(=O)CS1	ATG4B inhibitor 41
Cc1nn(-c2ccccc2)c(C)c1/C=N/n1cnnc1	none
S=C(Nc1ccc2nsnc2c1)N1CCCCCC1	NRP1-CendR mod 45
COc1ccc(NC(=O)C2(C)CCN2C2Cc3ccccc3C2)cc1OC (stereo not drawn)	none (no result: ATG4B inhibitor, PKA-R2B act, VLA-4 inh, PKA-R1A activ)
Cc1ccc(Cn2c(=N)n(CC(O)COc3ccccc3)c3ccccc32)cc1 (stereo not drawn)	NRP1-CendR mod 24
O=C(Cn1ccc(NC(=O)OCc2ccccc2)nc1=O)NCCN1CCOCC1	NRP1-CendR mod 37.5
COc1cc(O)c(C(CC(=O)N2CCOCC2)c2ccc(N(C)C)cc2)c(OC)c1 (stereo not drawn)	NRP1-CendR mod 24 (no result: VLA-4 inh)
CCCCNC(=O)c1nc(-c2cccs2)oc1-c1ccc(Cl)cc1	none (no result: ATG4B inhibitor, PKA-R2B act, VLA-4 inh, PKA-R1A activ)
CCC(CC)NC(=O)c1ccc2nc[nH]c2c1	NRP1-CendR mod 29
COCc1ccccc1Cn1cnc2c1c(=O)n(C)c(=O)n2C	NRP1-CendR mod 35
Fc1cccc(Cc2c(-c3ccccc3)nc3c(Cl)cc(C(F)(F)F)cn23)c1	none (no result: ATG4B inhibitor, PKA-R2B act, VLA-4 inh, PKA-R1A activ)
O=S(=O)(Nc1ccc(Br)cc1)c1cccc(NS(=O)(=O)c2cccs2)c1	NRP1-CendR mod 21 (no result: VLA-4 inh)
COc1ccccc1NCCC(=O)O	none
CCOc1ccc(/C=C2/Sc3ccc(C(=O)NCC4CCCO4)cc3N(C)C2=O)cc1OC (stereo not drawn)	NRP1-CendR mod 27
CCNC(=O)C(=O)NCC1OCCCN1S(=O)(=O)c1ccc(F)cc1C (stereo not drawn)	none
OC(c1ccc(Cl)c(F)c1)c1ncc(-c2cccc(C(F)(F)F)c2)[nH]1 (stereo not drawn)	none (no result: ATG4B inhibitor, PKA-R2B act, VLA-4 inh, PKA-R1A activ)
COc1ccc([C@H]2CC(=O)C=C(c3ccc4c(c3)OCCO4)C2)cc1	NRP1-CendR mod 26.1
O=c1[nH]c(=O)n(Cc2ccccc2)c2nc(-c3ccc(Oc4ccc(F)cc4)c([N+](=O)[O-])c3)n(CCO)c12	NRP1-CendR mod 26
COc1ccc(C(=O)Nc2ccc(Cl)cc2C(=O)N2CCCC(C)C2)cc1 (stereo not drawn)	NRP1-CendR mod 24
CN(Cc1ccccc1)c1nc2c(c(=O)[nH]c(=O)n2C)n1C	none
O=C(/C=C/c1cccs1)NC(=S)NNC(=O)Cc1cccs1	NRP1-CendR mod 29.3
CCOc1cc2c(c3c1C(c1ccccc1)N(S(=O)(=O)c1ccc(C)cc1)C3)C(=O)C=CC2=O (stereo not drawn)	none (no result: ATG4B inhibitor, PKA-R2B act, VLA-4 inh, PKA-R1A activ)
CSc1ccc(-c2cc3c(c4c2ccn4C)C2CCC3C2)cc1 (stereo not drawn)	NRP1-CendR mod 25 (no result: ATG4B inhibitor, PKA-R2B act, VLA-4 inh, PKA-R1A activ)
CN(C)c1ccc(NS(=O)(=O)c2ccc(Cl)cc2)cc1	none
O=C(Nc1ccc(F)cc1F)N1CCN(CCc2ccccc2)CC1	none
COc1ccc(Cn2c(=O)sc3ccccc32)cc1	NRP1-CendR mod 30.7
O=C1O[C@@H](c2ccc(O)cc2)Cc2cccc(O)c21	NRP1-CendR mod 29.7
CN1CCN(NC(=O)c2c(-c3ccccc3)sc3ccccc23)CC1	none
COC(=O)C1=C(C(=O)OC)[C@@H]2N(C)c3ccc(OC)cc3[C@@]23C[C@@H](C(=O)OC)N(C(=O)CC(C)C)C3=N1	NRP1-CendR mod 25.5
COC(=O)C1=CN(c2ccc(OC)cc2OC)C(N)=C(C#N)C1c1ccccc1F (stereo not drawn)	none (no result: ATG4B inhibitor, PKA-R2B act, VLA-4 inh, PKA-R1A activ)
Cc1cnc(C(=O)N(c2ccc(N3CCOCC3)cc2)C2C(=O)Nc3ccccc3N=C2c2ccc3c(c2)OCO3)cn1 (stereo not drawn)	none (no result: ATG4B inhibitor, PKA-R2B act, VLA-4 inh, PKA-R1A activ)
COc1ccc(CN2CCC(n3nccc3NC(=O)C3CC3)CC2)cc1O	NRP1-CendR mod 22.6

Bioassay records (PubChem)
